According to PubChem BioAssay:

Each molecule was assayed against Left-right determination factor 2 (Homo sapiens) (UniProt O00292) (assay: small molecules binding LEFTY2 protein – biochemical, small-molecule microarray, 635 nm fluorescence scan, primary screen (AID 1110)). Conditions: higher = more signal.
Chain of Left-right determination factor 2 (Homo sapiens) (O00292 whole entry, looked up): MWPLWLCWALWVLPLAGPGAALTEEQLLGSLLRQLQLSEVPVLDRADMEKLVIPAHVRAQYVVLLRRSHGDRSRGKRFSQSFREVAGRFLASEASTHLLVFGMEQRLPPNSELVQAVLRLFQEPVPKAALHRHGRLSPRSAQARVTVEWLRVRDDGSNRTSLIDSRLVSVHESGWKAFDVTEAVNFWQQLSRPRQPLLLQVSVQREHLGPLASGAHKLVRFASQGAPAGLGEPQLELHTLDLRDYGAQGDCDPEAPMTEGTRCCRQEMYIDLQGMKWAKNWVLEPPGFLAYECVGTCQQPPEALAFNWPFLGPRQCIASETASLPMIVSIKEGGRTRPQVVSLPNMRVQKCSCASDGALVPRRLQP

Row | SMILES | composite z-score
1 | C[C@@H]1NC(=O)[C@@H](Cc2ccccc2)NC(=O)[C@@]23C(=O)N[C@@H](Cc4ccccc4)C2[C@H](C)[C@@]2(C)O[C@H]2C3/C=C/C/C=C\CNC1=O (stereo partly specified) | -0.22
2 | COc1cccc(C)c1NC(=O)O[C@H]1[C@H](OC(=O)Nc2ccc3c(c2)OCO3)[C@@H](OC(=O)Nc2ccc3c(c2)OCO3)[C@@H](OC)O[C@@H]1CO | 0.794
3 | C=C(COC)/C(=C/C[C@H](OC(=O)c1ccncc1)c1ccc(CO)o1)c1cnc2ccccc2c1 | 0.321
4 | CC(C)=C1C(=O)C(c2ccccc2)=C2CN3C(=O)N(CCc4ccccc4)C(=O)[C@]3(Cc3ccc(C(F)(F)F)cc3)[C@H]21 | -0.906
5 | CCCCNC(=O)c1ccc(C#CC(C)(C)C)c(OC(C)=O)c1 | 0.806
6 | C=CCC(OC(C)=O)[C@@H]1[C@@H](N(Cc2cccc3ccccc23)C(=O)Cc2ccc(OC)cc2)c2cc(OCCCO)ccc2N1C(=O)c1ccc(-c2ccccc2)cc1 (stereo partly specified) | -0.279
7 | COc1cc(NN2C(C(O)c3ccc(N(C)C)cc3)C=CC3C(=O)N(c4ccccc4)C(=O)C32)cc(OC)c1OC (stereo unspecified) | 0.143
8 | CCCC[C@@H](O)C1=C(COC)C[C@H]2C(=O)N(C)C(=O)[C@H]2[C@H]1CO | 0.822
9 | CC1CC/C=C\[C@H]2OC34C=CCN(c5ccc6ccccc6c5)C(=O)[C@H]3N(CCCO)C(=O)[C@@H]4C2C(=O)O1 (stereo partly specified) | -1.85
10 | CC(C)C(CO)N1C(=O)[C@@H]2[C@H]3C(=O)OCC=C[C@H]3OC23C=CCN(c2ccc(Cl)cc2)C(=O)[C@@H]13 (stereo partly specified) | -0.433
11 | CCCN1C(=O)[C@@]2(Cc3ccccc31)N=C(c1ccc(OCCCO)cc1)O[C@H]2c1ccccc1 | -0.256
